Results as given in PubChem BioAssay AID1159580 (chemical genetic matrix, 2015).
Out of some 5,500 compounds screened, about 2,000 (36%) were called active. Inconclusive results (about 18%) are left out. Cut-off read from the data, not from the text of the source: active = normalized growth mostly below about 0.91 (no sharp cut-off); inconclusive = no clear call, values can overlap the other calls; inactive = mostly above about 0.92. The list shows a part of the results.

Assay: chemical genetic growth profiling, strain panel (AID 1159580);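 note: tested at 20 µM; growth read once vehicle control cultures reached saturation at 30 °C; 1 = growth at the plate median or of vehicle wells; lower values mean less growth of the strain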
Conditions: S. cerevisiae deletion strains, growth OD
[1] = locus YHR030C, strain SLT2, stronger effect = lower value

Measured: normalized growth

O=C(COC(=O)c1ccccc1Nc1cccc(F)c1)c1ccccc1
inactive: locus YAL013W, strain DEP1, stronger effect = lower value 0.98 | locus YBR229C, strain ROT2, stronger effect = lower value 0.994 | locus YDL101C, strain DUN1, stronger effect = lower value 1.01 | locus YDL134C, strain PPH21, stronger effect = lower value 0.997 | locus YDR150W, strain NUM1, stronger effect = lower value 1.01 | locus YEL061C, strain CIN8, stronger effect = lower value 0.989 | locus YGR078C, strain PAC10, stronger effect = lower value 0.982 | [1] 0.93 | locus YHR087W, strain rtc3, stronger effect = lower value 1 | locus YJR043C, strain POL32, stronger effect = lower value 0.986 | locus YJR075W, strain HOC1, stronger effect = lower value 1.03 | locus YKL190W, strain CNB1, stronger effect = lower value 0.989 | locus YLR039C, strain RIC1, stronger effect = lower value 1.01 | locus YLR058C, strain SHM2 (second series), stronger effect = lower value 0.989 | locus YLR085C, strain ARP6, stronger effect = lower value 0.916 | locus YLR262C, strain YPT6, stronger effect = lower value 1.02 | locus YML094W, strain GIM5, stronger effect = lower value 0.996 | locus YMR219W, strain ESC1, stronger effect = lower value 0.997 | locus YMR263W, strain SAP30, stronger effect = lower value 0.997 | locus YMR307W, strain GAS1, stronger effect = lower value 0.882 | locus YNL128W, strain TEP1, stronger effect = lower value 0.987 | locus YNL153C, strain GIM3, stronger effect = lower value 0.99 | locus YNL298W, strain CLA4 (second series), stronger effect = lower value 0.97 | locus YNL322C, strain KRE1, stronger effect = lower value 0.981 | locus YNR030W, strain Alg12, stronger effect = lower value 0.978 | locus YPL055C, strain LGE1, stronger effect = lower value 1.01 | locus YPL241C, strain CIN2, stronger effect = lower value 0.96 | locus YPR135W, strain CTF4, stronger effect = lower value 1.01

Cc1c(Nc2ncccc2C(=O)O)cccc1C(F)(F)F
inactive: locus YAL021C, strain ccr4, stronger effect = lower value 0.937 | locus YAL026C, strain drs2, stronger effect = lower value 0.979 | locus YAL030W, strain snc1, stronger effect = lower value 0.981 | locus YBL061C, strain skt5, stronger effect = lower value 0.981 | locus YBR009C, strain hhf1, stronger effect = lower value 0.967 | locus YBR023C, strain chs3, stronger effect = lower value 0.99 | locus YBR171W, strain sec66, stronger effect = lower value 0.969 | locus YBR231C, strain swc5, stronger effect = lower value 1.01 | locus YBR279W, strain paf1, stronger effect = lower value 0.987 | locus YCL011C, strain gbp2, stronger effect = lower value 0.979 | locus YCL016C, strain dcc1, stronger effect = lower value 0.975 | locus YCL069W, strain vba3, stronger effect = lower value 0.985 | locus YCR088W, strain abp1, stronger effect = lower value 0.979 | locus YDL005C, strain med2, stronger effect = lower value 0.986 | locus YDL040C, strain nat1, stronger effect = lower value 0.981 | locus YDR001C, strain nth1, stronger effect = lower value 0.964 | locus YDR069C, strain doa4, stronger effect = lower value 0.966 | locus YDR137W, strain rgp1, stronger effect = lower value 0.979 | locus YDR159W, strain sac3, stronger effect = lower value 0.999 | locus YDR195W, strain ref2 0.955 | locus YDR297W, strain sur2, stronger effect = lower value 0.996 | locus YDR334W, strain swr1, stronger effect = lower value 0.961 | locus YDR335W, strain msn5, stronger effect = lower value 0.983 | locus YDR392W, strain spt3, stronger effect = lower value 1 | locus YEL003W, strain gim4, stronger effect = lower value 0.974 | locus YEL037C, strain rad23, stronger effect = lower value 0.989 | locus YEL061C, strain CIN8 (second series), stronger effect = lower value 0.981 | locus YER015W, strain faa2, stronger effect = lower value 0.988 | locus YER016W, strain bim1, stronger effect = lower value 0.978 | locus YER111C, strain swi4, stronger effect = lower value 0.963 | locus YER155C, strain BEM2 (second series), stronger effect = lower value 1.01 | locus YFR010W, strain ubp6, stronger effect = lower value 0.978 | locus YGL167C, strain pmr1, stronger effect = lower value 0.952 | locus YGL173C, strain kem1, stronger effect = lower value 0.984 | locus YGL227W, strain vid30, stronger effect = lower value 0.978 | locus YGL240W, strain doc1, stronger effect = lower value 1.02 | locus YGL253W, strain hxk2, stronger effect = lower value 0.968 | locus YHR013C, strain ard1, stronger effect = lower value 0.958 | locus YHR027C, strain rpn1, stronger effect = lower value 0.971 | [1] 0.947 | locus YHR079C, strain IRE1, stronger effect = lower value 0.974 | locus YHR142W, strain chs7, stronger effect = lower value 0.96 | locus YJL092W, strain hpr5, stronger effect = lower value 0.961 | locus YJL095W, strain BCK1 (second series), stronger effect = lower value 0.983 | locus YJL095W, strain BCK1, stronger effect = lower value 0.989 | locus YJL115W, strain asf1, stronger effect = lower value 0.958 | locus YJL129C, strain trk1, stronger effect = lower value 0.955 | locus YJL154C, strain vps35, stronger effect = lower value 0.972 | locus YJL164C, strain tpk1, stronger effect = lower value 0.97 | locus YJL166W, strain qcr8, stronger effect = lower value 0.994 | locus YJL187C, strain SWE1, stronger effect = lower value 0.992 | locus YJR066W, strain TOR1, stronger effect = lower value 0.928 | locus YKL160W, strain elf1, stronger effect = lower value 0.967 | locus YKR026C, strain gcn3, stronger effect = lower value 0.972 | locus YKR091W, strain srl3, stronger effect = lower value 0.97 | locus YLL001W, strain dnm1, stronger effect = lower value 0.981 | locus YLL026W, stronger effect = lower value 0.978 | locus YLL041C, strain sdh2, stronger effect = lower value 0.953 | locus YLR027C, strain aat2, stronger effect = lower value 0.993 | locus YLR113W, strain HOG1, stronger effect = lower value 0.991 | locus YLR221C, strain rsa3, stronger effect = lower value 0.997 | locus YLR258W, strain gsy2, stronger effect = lower value 0.969 | locus YLR262C, strain YPT6 (second series), stronger effect = lower value 1.02 | locus YLR320W, strain mms22, stronger effect = lower value 1.01 | locus YLR342W, strain FKS1, stronger effect = lower value 0.988 | locus YLR357W, strain rsc2, stronger effect = lower value 0.952 | locus YLR370C, strain arc18, stronger effect = lower value 0.963 | locus YLR384C, strain iki3, stronger effect = lower value 1 | locus YML120C, strain ndi1, stronger effect = lower value 0.974 | locus YMR058W, strain fet3, stronger effect = lower value 0.972 | locus YMR125W, strain sto1, stronger effect = lower value 0.945 | locus YMR129W, stronger effect = lower value 0.972 | locus YMR205C, strain PFK2, stronger effect = lower value 0.977 | locus YMR231W, strain pep5, stronger effect = lower value 0.983 | locus YNL071W, strain lat1, stronger effect = lower value 0.981 | locus YNL183C, strain NPR1, stronger effect = lower value 0.954 | locus YNL209W, strain ssb2, stronger effect = lower value 0.983 | locus YNL248C, strain rpa49, stronger effect = lower value 0.996 | locus YNL322C, strain KRE1 (second series), stronger effect = lower value 0.97 | locus YNR049C, strain mso1, stronger effect = lower value 0.962 | locus YOR001W, strain rrp6, stronger effect = lower value 0.983 | locus YOR070C, strain gyp1, stronger effect = lower value 0.989 | locus YOR080W, strain dia2, stronger effect = lower value 0.979 | locus YOR083W, strain WHI5, stronger effect = lower value 0.98 | locus YOR106W, strain vam3, stronger effect = lower value 0.957 | locus YOR231W, strain MKK1, stronger effect = lower value 0.982 | locus YOR265W, strain rbl2, stronger effect = lower value 0.968 | locus YOR270C, strain vph1, stronger effect = lower value 0.983 | locus YOR290C, strain snf2, stronger effect = lower value 0.943 | locus YPL051W, strain arl3, stronger effect = lower value 1.01 | locus YPL078C, strain atp4, stronger effect = lower value 0.951 | locus YPL106C, strain sse1, stronger effect = lower value 0.982 | locus YPL240C, strain hsp82, stronger effect = lower value 0.98 | locus YPL256C, strain CLN2, stronger effect = lower value 0.951
